The panel holds about 83,000 compounds, 20% with a hit somewhere; the sample as a whole holds those more often.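 Compound tested at a single concentration for 48 hours in 96-well plates; a percent growth value below 10 was scored as active.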 Activity calls are given as the source filed them.
What was measured:
Test in all cases: NCI-60 one-dose screen, 48 h (100 = growth as untreated, 0 = no growth, -100 = all killed)
Conditions in all cases: 10 µM unless noted
NCI-H23 lung = test system: NCI-H23 lung
NCI-H226 lung = test system: NCI-H226 lung
NCI-H322M lung = test system: NCI-H322M lung
HOP-62 NSCLC = test system: HOP-62 NSCLC
NCI-H460 lung = test system: NCI-H460 lung
HOP-92 NSCLC = test system: HOP-92 NSCLC
NCI-H522 lung = test system: NCI-H522 lung
A549/ATCC NSCLC = test system: A549/ATCC NSCLC
786-0 renal = test system: 786-0 renal
COLO 205 colon = test system: COLO 205 colon
DU-145 prostate = test system: DU-145 prostate
K-562 leukemia = test system: K-562 leukemia
MALME-3M melanoma = test system: MALME-3M melanoma
MDA-MB-231 breast = test system: MDA-MB-231 breast
RXF 393 renal = test system: RXF 393 renal
SF-268 CNS = test system: SF-268 CNS
SF-295 CNS = test system: SF-295 CNS
SF-539 CNS = test system: SF-539 CNS
UACC-257 melanoma = test system: UACC-257 melanoma
M14 melanoma = test system: M14 melanoma

Measured: growth

O=C(O)C1CCCN1C(=O)OCc1ccccc1 (stereo not given)
inactive: NCI-H23 lung 104% | NCI-H226 lung 108% | NCI-H322M lung 104% | HOP-62 NSCLC 127% | NCI-H460 lung 102% | HOP-92 NSCLC 122% | NCI-H522 lung 85.6% | A549/ATCC NSCLC 93.7% | 786-0 renal 106% | COLO 205 colon 107% | DU-145 prostate 118% | K-562 leukemia 99.1% | MALME-3M melanoma 108% | MDA-MB-231 breast 128% | RXF 393 renal 139% | SF-268 CNS 107% | SF-295 CNS 107% | SF-539 CNS 107% | UACC-257 melanoma 105% | M14 melanoma 99.1%

COc1cc(CC#N)c([N+](=O)[O-])cc1OC
inactive: NCI-H23 lung 96% | NCI-H226 lung 105% | NCI-H322M lung 105% | HOP-62 NSCLC 113% | NCI-H460 lung 106% | HOP-92 NSCLC 99.8% | NCI-H522 lung 102% | A549/ATCC NSCLC 102% | 786-0 renal 102% | COLO 205 colon 110% | DU-145 prostate 109% | K-562 leukemia 94.8% | MALME-3M melanoma 111% | MDA-MB-231 breast 99.9% | RXF 393 renal 112% | SF-268 CNS 103% | SF-295 CNS 110% | SF-539 CNS 102% | UACC-257 melanoma 103% | M14 melanoma 109%

COC1C(=O)CCC2(CO2)C1(O)C1(C)OC1CCC(C)C (stereo not given)
inactive: NCI-H23 lung 69.5% | NCI-H226 lung 85.2% | NCI-H322M lung 76.8% | HOP-62 NSCLC 71.5% | NCI-H460 lung 20.5% | HOP-92 NSCLC 67.5% | NCI-H522 lung 62.8% | A549/ATCC NSCLC 56.2% | 786-0 renal 81.2% | COLO 205 colon 65.9% | DU-145 prostate 48.7% | K-562 leukemia 47.6% | MALME-3M melanoma 103% | MDA-MB-231 breast 107% | RXF 393 renal 69.5% | SF-268 CNS 74.6% | SF-295 CNS 72.9% | SF-539 CNS 88% | UACC-257 melanoma 39.9% | M14 melanoma 56.5%

COc1nc2ccccc2s1
inactive: NCI-H23 lung 94.7% | NCI-H226 lung 97.3% | NCI-H322M lung 111% | HOP-62 NSCLC 114% | NCI-H460 lung 99.4% | HOP-92 NSCLC 99.2% | NCI-H522 lung 96.3% | A549/ATCC NSCLC 96.8% | 786-0 renal 104% | COLO 205 colon 93.1% | DU-145 prostate 110% | K-562 leukemia 102% | MALME-3M melanoma 111% | MDA-MB-231 breast 115% | RXF 393 renal 118% | SF-268 CNS 101% | SF-295 CNS 113% | SF-539 CNS 90.7% | UACC-257 melanoma 84.8% | M14 melanoma 93.5%

Clc1cccc(Cl)c1CSc1nc2ccccc2n2cccc12
inactive: NCI-H23 lung 90.6% | NCI-H226 lung 99.1% | NCI-H322M lung 71.8% | HOP-62 NSCLC 101% | NCI-H460 lung 105% | HOP-92 NSCLC 94% | NCI-H522 lung 68.3% | A549/ATCC NSCLC 95.4% | 786-0 renal 96.9% | COLO 205 colon 91.2% | DU-145 prostate 92.8% | K-562 leukemia 89% | MALME-3M melanoma 91.4% | MDA-MB-231 breast 98.2% | RXF 393 renal 97.6% | SF-268 CNS 96.9% | SF-295 CNS 98% | SF-539 CNS 102% | UACC-257 melanoma 95.6% | M14 melanoma 94.1%

C/C(=N\O)c1ccccn1
inactive: NCI-H23 lung 104% | NCI-H226 lung 98% | NCI-H322M lung 101% | HOP-62 NSCLC 102% | NCI-H460 lung 103% | HOP-92 NSCLC 95.4% | NCI-H522 lung 83.2% | A549/ATCC NSCLC 91.2% | 786-0 renal 101% | COLO 205 colon 108% | DU-145 prostate 106% | K-562 leukemia 106% | MALME-3M melanoma 108% | MDA-MB-231 breast 101% | RXF 393 renal 108% | SF-268 CNS 96.8% | SF-295 CNS 102% | SF-539 CNS 103% | UACC-257 melanoma 86.3% | M14 melanoma 105%

Cc1ccccc1NC(=O)Oc1ccc(Cl)cc1C(=O)c1ccccc1
inactive: NCI-H23 lung 95.1% | NCI-H226 lung 92.5% | NCI-H322M lung 99.1% | HOP-62 NSCLC 88.1% | NCI-H460 lung 104% | HOP-92 NSCLC 83.9% | NCI-H522 lung 88.4% | A549/ATCC NSCLC 91% | 786-0 renal 102% | COLO 205 colon 109% | DU-145 prostate 87.4% | K-562 leukemia 96.1% | MALME-3M melanoma 105% | MDA-MB-231 breast 85.1% | RXF 393 renal 82% | SF-268 CNS 72.7% | SF-295 CNS 107% | SF-539 CNS 87.3% | UACC-257 melanoma 102% | M14 melanoma 103%

CC1(C)CCC(C)(C)NC(=S)N1
inactive: NCI-H23 lung 100% | NCI-H322M lung 109% | HOP-62 NSCLC 94.9% | NCI-H460 lung 115% | HOP-92 NSCLC 107% | NCI-H522 lung 94.8% | A549/ATCC NSCLC 108% | 786-0 renal 105% | COLO 205 colon 103% | DU-145 prostate 107% | K-562 leukemia 103% | MALME-3M melanoma 97.3% | MDA-MB-231 breast 111% | RXF 393 renal 112% | SF-268 CNS 105% | SF-295 CNS 102% | SF-539 CNS 105% | UACC-257 melanoma 113% | M14 melanoma 98.9%
active: NCI-H226 lung -99.8%

Reference: PubChem BioAssay (NCI)
